Measured values: paper PMC7862700, “An all-to-all approach to the identification of sequence-specific readers for epigenetic DNA modifications on cytosine”

Experiments:
Experiment in all cases: DAPPL (digital affinity profiling via proximity ligation, sequencing); 10 mM Tris-HCl pH 7.5, 50 mM NaCl, 1 mM DTT, 4% glycerol, room temperature, 30 min; GST-TFs on glutathione beads, 16-mer random dsDNA library, 0.1% formaldehyde crosslink after washing; high values mean tight binding
Details in all cases: protein: recombinant; tags: N-terminal GST; dsDNA, one strand shown
[1] = molecular target: T1, FLI1 (Homo sapiens, UniProt Q01543 1-452)
T1 sequence: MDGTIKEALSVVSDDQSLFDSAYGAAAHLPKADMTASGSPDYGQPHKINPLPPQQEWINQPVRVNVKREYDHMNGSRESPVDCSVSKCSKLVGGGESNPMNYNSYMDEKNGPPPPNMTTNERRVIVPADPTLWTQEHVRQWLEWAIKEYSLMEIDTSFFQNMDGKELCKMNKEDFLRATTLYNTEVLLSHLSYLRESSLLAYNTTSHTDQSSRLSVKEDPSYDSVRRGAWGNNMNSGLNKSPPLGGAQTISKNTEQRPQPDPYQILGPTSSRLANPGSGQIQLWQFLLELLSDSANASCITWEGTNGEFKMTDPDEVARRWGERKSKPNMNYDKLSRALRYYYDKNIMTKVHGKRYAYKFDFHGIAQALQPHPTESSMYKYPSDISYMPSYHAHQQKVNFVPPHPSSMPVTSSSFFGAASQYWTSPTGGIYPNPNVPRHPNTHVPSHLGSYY
How it was run: (§1)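 Human transcription factors were made in yeast as GST fusions, captured on glutathione beads and barcoded with DNA. With a tag-only sample included, the pool was incubated with 200 nmole of a random double-stranded 16-mer DNA library in Tris/NaCl/DTT/glycerol buffer at room temperature for 30 min, then crosslinked with 0.1% formaldehyde after washing, ligated by proximity, amplified and sequenced. For binding signal, each hexamer's read frequency for a factor is divided by its frequency for the tag-only sample.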

[2] = molecular target: T2, ELK1 (Homo sapiens, UniProt P19419 1-428)
T2 sequence: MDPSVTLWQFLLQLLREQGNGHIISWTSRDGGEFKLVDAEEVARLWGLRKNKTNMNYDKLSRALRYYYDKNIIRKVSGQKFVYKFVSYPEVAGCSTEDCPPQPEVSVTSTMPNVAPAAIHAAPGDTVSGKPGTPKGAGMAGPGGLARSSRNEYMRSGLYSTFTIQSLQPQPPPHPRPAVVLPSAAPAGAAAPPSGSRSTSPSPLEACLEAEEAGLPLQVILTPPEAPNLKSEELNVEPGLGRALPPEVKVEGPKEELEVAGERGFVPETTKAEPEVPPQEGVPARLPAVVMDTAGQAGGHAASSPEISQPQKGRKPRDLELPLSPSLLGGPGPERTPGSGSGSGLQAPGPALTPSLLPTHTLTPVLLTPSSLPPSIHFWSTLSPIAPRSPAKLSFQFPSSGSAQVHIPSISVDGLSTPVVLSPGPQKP
How it was run: as §1

[3] = molecular target: T3, GABPA (Homo sapiens, UniProt Q06546 1-454)
T3 sequence: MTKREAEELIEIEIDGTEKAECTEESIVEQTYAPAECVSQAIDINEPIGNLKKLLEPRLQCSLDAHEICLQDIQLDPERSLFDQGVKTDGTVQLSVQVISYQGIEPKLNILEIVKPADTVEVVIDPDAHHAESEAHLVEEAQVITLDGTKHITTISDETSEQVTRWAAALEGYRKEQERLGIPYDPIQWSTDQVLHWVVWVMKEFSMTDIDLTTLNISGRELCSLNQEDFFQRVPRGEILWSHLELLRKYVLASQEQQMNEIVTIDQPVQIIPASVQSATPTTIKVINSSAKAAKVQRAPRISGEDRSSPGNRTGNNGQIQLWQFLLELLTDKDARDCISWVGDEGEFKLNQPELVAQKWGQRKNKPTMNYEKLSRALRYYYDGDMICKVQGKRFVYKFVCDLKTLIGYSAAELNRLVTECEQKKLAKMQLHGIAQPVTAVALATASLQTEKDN
How it was run: as §1

[4] = molecular target: T4, ERG (Homo sapiens, UniProt P11308 1-479)
T4 sequence: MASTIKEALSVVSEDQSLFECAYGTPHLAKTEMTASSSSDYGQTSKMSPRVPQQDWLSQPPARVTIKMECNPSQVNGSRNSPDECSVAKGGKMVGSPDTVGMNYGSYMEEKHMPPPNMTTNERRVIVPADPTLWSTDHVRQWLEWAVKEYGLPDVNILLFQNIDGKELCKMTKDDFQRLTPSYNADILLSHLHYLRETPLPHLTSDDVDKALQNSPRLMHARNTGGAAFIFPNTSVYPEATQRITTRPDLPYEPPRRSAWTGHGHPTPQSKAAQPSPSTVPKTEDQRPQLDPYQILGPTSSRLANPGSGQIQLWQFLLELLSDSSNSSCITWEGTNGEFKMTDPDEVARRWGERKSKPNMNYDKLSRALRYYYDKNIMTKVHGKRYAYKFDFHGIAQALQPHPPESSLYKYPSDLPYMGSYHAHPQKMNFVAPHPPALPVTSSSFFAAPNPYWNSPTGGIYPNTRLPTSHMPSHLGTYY
How it was run: as §1

[5] = molecular target: ELF1 (Homo sapiens, UniProt P32519 1-619)
Sequence of ELF1 (P32519 whole entry): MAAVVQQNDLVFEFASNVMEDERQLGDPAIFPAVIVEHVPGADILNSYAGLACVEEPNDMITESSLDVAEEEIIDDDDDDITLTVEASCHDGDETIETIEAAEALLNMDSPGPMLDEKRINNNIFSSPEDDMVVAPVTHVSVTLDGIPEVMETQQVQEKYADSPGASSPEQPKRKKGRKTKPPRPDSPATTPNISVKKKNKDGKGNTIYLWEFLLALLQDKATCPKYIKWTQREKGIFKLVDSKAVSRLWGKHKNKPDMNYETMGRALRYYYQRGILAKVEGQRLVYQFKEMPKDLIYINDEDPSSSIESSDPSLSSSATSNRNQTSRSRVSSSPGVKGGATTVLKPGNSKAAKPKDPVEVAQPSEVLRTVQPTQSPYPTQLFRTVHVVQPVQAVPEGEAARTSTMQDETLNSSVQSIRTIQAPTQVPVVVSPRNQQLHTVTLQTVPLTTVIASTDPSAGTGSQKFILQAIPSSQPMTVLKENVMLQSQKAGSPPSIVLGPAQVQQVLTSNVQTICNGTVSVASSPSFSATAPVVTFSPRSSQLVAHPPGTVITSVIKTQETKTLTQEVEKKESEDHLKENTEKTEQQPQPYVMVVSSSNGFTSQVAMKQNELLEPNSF
How it was run: as §1

[6] = molecular target: T5, EHF (Homo sapiens, UniProt Q9NZC4 1-300)
T5 sequence: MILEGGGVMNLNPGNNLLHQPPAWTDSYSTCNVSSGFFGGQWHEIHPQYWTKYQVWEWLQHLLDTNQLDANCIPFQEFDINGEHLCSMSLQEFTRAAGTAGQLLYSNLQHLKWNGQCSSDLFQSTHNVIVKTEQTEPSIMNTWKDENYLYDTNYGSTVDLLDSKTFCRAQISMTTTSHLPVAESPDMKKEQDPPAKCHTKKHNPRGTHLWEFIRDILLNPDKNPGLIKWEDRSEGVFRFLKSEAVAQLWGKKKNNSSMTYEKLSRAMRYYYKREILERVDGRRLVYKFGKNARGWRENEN
How it was run: as §1

[7] = molecular target: SPI1 (Homo sapiens, UniProt P17947 1-270)
How it was run: as §1

[8] = molecular target: SPIB (Homo sapiens, UniProt Q01892 1-262)
Sequence of SPIB (Q01892 whole entry): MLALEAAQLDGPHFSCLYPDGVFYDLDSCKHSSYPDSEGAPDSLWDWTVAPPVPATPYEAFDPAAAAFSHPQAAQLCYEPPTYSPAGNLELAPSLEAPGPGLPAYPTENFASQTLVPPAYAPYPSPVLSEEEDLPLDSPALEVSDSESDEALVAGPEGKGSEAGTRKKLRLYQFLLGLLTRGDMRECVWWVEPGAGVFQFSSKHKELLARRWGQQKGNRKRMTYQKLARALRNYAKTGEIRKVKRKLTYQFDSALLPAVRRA
How it was run: as §1

[9] = molecular target: T6, ELK3 (Homo sapiens, UniProt P41970 1-407)
T6 sequence: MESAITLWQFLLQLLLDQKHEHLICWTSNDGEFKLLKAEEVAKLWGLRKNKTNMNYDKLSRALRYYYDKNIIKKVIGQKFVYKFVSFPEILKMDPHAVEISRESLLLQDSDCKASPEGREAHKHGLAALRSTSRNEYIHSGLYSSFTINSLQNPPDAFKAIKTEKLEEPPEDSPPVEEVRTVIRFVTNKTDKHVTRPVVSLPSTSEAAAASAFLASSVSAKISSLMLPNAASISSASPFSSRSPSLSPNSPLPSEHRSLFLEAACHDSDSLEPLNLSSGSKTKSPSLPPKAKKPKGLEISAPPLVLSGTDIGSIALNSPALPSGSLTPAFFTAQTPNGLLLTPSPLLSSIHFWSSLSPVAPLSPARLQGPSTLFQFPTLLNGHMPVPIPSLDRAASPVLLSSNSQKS
How it was run: as §1

[10] = molecular target: T7, FEV (Homo sapiens, UniProt Q99581 1-238)
T7 sequence: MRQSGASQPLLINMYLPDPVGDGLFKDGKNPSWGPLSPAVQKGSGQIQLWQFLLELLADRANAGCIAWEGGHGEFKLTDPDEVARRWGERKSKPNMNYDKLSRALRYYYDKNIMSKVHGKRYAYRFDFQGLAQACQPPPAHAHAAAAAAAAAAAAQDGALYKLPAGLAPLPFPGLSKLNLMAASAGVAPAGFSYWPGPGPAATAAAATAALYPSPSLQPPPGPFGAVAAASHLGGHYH
How it was run: as §1

[11] = molecular target: ETV5 (Homo sapiens, UniProt P41161 1-510)
Sequence of ETV5 (P41161 whole entry): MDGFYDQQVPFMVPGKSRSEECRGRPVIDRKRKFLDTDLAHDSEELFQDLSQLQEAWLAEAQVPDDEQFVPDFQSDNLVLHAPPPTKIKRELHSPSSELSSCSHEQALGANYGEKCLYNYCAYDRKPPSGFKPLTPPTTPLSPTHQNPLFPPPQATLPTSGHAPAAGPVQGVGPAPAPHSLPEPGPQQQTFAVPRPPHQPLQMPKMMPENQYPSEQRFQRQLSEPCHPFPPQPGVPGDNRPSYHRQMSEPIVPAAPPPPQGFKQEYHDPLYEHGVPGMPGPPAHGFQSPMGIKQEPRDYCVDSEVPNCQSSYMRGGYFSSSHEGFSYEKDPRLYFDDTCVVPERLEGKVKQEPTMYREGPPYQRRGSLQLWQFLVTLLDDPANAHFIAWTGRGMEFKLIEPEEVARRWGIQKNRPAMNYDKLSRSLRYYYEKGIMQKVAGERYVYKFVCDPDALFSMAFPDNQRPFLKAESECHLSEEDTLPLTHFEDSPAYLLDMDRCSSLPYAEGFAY
How it was run: as §1

[12] = molecular target: T8, SPIC (Homo sapiens, UniProt Q8N5J4 1-248)
T8 sequence: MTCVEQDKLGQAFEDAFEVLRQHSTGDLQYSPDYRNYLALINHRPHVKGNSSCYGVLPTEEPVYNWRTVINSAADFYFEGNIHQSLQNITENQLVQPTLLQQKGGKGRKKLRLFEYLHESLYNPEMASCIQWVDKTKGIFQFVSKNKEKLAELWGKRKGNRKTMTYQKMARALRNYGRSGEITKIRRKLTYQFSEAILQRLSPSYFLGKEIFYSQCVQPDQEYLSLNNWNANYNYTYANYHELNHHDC
How it was run: as §1

[13] = molecular target: ELF4 (Homo sapiens, UniProt Q99607 1-663)
Sequence of ELF4 (Q99607 whole entry): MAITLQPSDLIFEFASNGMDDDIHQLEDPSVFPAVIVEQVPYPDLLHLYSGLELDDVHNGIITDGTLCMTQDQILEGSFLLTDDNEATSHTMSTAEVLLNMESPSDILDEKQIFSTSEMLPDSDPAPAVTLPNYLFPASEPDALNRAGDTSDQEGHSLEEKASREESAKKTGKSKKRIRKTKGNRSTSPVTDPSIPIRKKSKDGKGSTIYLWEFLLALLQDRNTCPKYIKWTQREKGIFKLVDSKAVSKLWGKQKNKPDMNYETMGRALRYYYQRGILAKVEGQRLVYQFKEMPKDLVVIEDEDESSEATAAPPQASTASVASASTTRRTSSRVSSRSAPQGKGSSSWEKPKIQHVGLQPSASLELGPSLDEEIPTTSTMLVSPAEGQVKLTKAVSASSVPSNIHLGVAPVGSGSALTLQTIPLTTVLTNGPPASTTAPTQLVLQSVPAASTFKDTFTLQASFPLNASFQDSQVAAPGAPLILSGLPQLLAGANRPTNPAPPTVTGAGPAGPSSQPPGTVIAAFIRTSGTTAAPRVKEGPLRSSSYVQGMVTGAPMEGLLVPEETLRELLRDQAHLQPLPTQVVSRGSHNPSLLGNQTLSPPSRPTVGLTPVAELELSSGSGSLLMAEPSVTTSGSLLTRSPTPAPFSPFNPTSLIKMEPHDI
How it was run: as §1

[14] = molecular target: T9, ELK4 (Homo sapiens, UniProt P28324-2 1-405)
T9 sequence: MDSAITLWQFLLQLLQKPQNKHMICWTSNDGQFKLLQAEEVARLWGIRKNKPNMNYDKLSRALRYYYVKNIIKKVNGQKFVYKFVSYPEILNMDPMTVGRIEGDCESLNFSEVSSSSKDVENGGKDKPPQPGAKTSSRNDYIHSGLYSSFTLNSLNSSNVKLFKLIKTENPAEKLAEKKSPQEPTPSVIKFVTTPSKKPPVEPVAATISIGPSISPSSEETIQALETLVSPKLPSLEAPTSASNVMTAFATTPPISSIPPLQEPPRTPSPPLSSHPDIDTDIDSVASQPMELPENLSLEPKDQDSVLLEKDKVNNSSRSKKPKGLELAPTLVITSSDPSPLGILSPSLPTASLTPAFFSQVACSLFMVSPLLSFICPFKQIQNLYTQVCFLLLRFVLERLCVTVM
How it was run: as §1

[15] = molecular target: T10, ETV2 (Homo sapiens, UniProt O00321 1-342)
T10 sequence: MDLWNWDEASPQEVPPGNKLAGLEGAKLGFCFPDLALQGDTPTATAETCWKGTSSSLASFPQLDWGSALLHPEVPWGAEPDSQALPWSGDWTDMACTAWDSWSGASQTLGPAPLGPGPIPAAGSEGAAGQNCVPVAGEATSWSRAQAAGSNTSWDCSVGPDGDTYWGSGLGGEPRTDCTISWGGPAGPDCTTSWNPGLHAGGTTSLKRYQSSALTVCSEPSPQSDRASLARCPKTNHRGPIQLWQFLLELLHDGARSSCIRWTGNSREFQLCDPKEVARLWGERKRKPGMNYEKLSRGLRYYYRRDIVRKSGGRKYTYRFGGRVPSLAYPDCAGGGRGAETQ
How it was run: as §1

[16] = molecular target: T11, ELF3 (Homo sapiens, UniProt P78545 1-371)
T11 sequence: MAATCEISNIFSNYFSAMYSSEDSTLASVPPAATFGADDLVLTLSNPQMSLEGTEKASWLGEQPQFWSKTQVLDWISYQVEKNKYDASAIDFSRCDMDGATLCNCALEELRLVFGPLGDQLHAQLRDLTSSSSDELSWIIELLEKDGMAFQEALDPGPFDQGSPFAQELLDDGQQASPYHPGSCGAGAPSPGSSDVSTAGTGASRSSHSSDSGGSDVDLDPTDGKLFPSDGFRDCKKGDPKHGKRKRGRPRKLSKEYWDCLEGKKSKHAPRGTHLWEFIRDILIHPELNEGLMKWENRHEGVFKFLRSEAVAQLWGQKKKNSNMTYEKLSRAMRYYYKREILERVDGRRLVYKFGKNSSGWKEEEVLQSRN
How it was run: as §1

[17] = molecular target: CRX (Homo sapiens, UniProt O43186 1-299)
Sequence of CRX (O43186 whole entry): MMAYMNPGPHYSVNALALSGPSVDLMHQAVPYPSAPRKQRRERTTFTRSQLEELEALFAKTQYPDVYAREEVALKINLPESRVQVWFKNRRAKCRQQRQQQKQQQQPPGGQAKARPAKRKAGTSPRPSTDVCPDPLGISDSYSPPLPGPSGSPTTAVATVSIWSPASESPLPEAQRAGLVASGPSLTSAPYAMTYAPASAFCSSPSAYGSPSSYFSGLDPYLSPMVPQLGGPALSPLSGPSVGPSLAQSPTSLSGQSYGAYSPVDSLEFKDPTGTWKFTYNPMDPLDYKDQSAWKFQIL
How it was run: as §1

[18] = molecular target: ETV1 (Homo sapiens, UniProt P50549 1-477)
Sequence of ETV1 (P50549 whole entry): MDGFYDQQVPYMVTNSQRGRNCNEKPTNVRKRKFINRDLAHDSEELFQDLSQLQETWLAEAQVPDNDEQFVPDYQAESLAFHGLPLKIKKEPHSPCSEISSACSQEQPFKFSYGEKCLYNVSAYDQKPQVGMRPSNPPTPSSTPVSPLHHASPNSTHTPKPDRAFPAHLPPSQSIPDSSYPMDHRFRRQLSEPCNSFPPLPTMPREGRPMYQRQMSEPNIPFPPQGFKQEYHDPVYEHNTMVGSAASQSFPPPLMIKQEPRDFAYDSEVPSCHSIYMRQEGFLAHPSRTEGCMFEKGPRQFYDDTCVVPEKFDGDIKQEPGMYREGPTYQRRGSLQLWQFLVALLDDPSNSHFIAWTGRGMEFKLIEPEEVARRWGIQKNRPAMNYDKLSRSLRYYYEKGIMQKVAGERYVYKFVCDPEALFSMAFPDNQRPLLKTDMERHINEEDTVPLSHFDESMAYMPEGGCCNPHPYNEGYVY
How it was run: as §1

Sequence	binding signal [1]	binding signal [2]	binding signal [3]	binding signal [4]	binding signal [5]	binding signal [6]	binding signal [7]	binding signal [8]	binding signal [9]	binding signal [10]	binding signal [11]	binding signal [12]	binding signal [13]	binding signal [14]	binding signal [15]	binding signal [16]	binding signal [17]	binding signal [18]
TCCGTT	1.44 fold enrichment (6-mer frequency, TF over GST control)	1.61 fold enrichment (6-mer frequency, TF over GST control)	1.42 fold enrichment (6-mer frequency, TF over GST control)	1.68 fold enrichment (6-mer frequency, TF over GST control)	1.34 fold enrichment (6-mer frequency, TF over GST control)	1.4 fold enrichment (6-mer frequency, TF over GST control)	1.53 fold enrichment (6-mer frequency, TF over GST control)	1.53 fold enrichment (6-mer frequency, TF over GST control)	1.54 fold enrichment (6-mer frequency, TF over GST control)	1.71 fold enrichment (6-mer frequency, TF over GST control)	1.49 fold enrichment (6-mer frequency, TF over GST control)	1.62 fold enrichment (6-mer frequency, TF over GST control)	1.25 fold enrichment (6-mer frequency, TF over GST control)	1.48 fold enrichment (6-mer frequency, TF over GST control)	1.44 fold enrichment (6-mer frequency, TF over GST control)	1.35 fold enrichment (6-mer frequency, TF over GST control)	1.13 fold enrichment (6-mer frequency, TF over GST control)	1.36 fold enrichment (6-mer frequency, TF over GST control)
AACGGC	1.08 fold enrichment (6-mer frequency, TF over GST control)	1.13 fold enrichment (6-mer frequency, TF over GST control)	1.25 fold enrichment (6-mer frequency, TF over GST control)	1.18 fold enrichment (6-mer frequency, TF over GST control)	1.16 fold enrichment (6-mer frequency, TF over GST control)	1.25 fold enrichment (6-mer frequency, TF over GST control)	1.2 fold enrichment (6-mer frequency, TF over GST control)	1.24 fold enrichment (6-mer frequency, TF over GST control)	1.06 fold enrichment (6-mer frequency, TF over GST control)	1.17 fold enrichment (6-mer frequency, TF over GST control)	1.29 fold enrichment (6-mer frequency, TF over GST control)	1.12 fold enrichment (6-mer frequency, TF over GST control)	1.24 fold enrichment (6-mer frequency, TF over GST control)	1.24 fold enrichment (6-mer frequency, TF over GST control)	1.21 fold enrichment (6-mer frequency, TF over GST control)	1.12 fold enrichment (6-mer frequency, TF over GST control)	1.11 fold enrichment (6-mer frequency, TF over GST control)	1.17 fold enrichment (6-mer frequency, TF over GST control)
